Bioassay records as filed in PubChem.
Only some compounds are listed: those with a hit (about 3.7% of all), similar ones and a draw of the others.
TIM10 inh: TIM10 yeast growth inhibition | S. cerevisiae TIM10 strain growth, BacTiter-Glo luminescence, 24 h | inhibition, % at 10 µM | 330,000 tested, 1.4% active;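 active = inhibition of 40% or more at the single tested concentration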;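 also: wild-type TIM10 isogenic control strain grown at permissive 25 °C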
tim23-1 inh: growth inhibitors of tim23-1 mutant yeast. S. cerevisiae tim23-1 growth, BacTiter-Glo luminescence, 24 h. inhibition, % at 20 µM. 330,000 tested, 1.3% active. AID 463212;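 active = growth inhibition of the mutant yeast at or above 50%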;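 also: temperature-sensitive mutant grown at 25 °C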
NLRP3 yeast inh: blocks the NALP3 inflammasome reconstituted in yeast; Yeast reconstituted NLRP3/ASC/caspase-1, beta-gal luminescence, 24 h; inhibition, % at 10 µM; 330,000 tested, 0.39% active; AID 2825;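 active = inhibition of 50% or more; inactive = inhibition below 50%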
PfHsp90 set2: reduces growth (ATP signal) of yeast expressing P. falciparum Hsp90; AID 504621; S. cerevisiae expressing PfHsp90, BacTiter-Glo ATP, 48 h; yeast lacking PDR1 and PDR3 efflux regulators; inhibition, % at 9.4 µM; 310,000 tested, 0.32% active;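 active = every replicate shows inhibition above about 80%, whatever the replicate mean, limit read from the data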
tim10-1 inh: tim10-1 yeast growth inhibition; inhibition, % at 20 µM; AID 463190; S. cerevisiae tim10-1 ts strain growth, BacTiter-Glo, 24 h; 330,000 tested, 2.2% active;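 active = inhibition of at least 40%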;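 also: mutant grown at 25 °C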
tim10-1 confirm: confirmation of tim10-1 mutant yeast growth inhibitors. shares compounds with tim10-1 inh. S. cerevisiae tim10-1 ts strain growth, BacTiter-Glo, 24 h. inhibition, % at 20 µM. 7,400 tested, 56% active. AID 463213;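 active = inhibition of yeast growth at or above a set limit in either of two repeat tests at 20 µM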;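 also: tim10-1 mutant grown at permissive 25 °C to find synthetic lethal compounds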
Each line names hits and unclear results; the compound was inactive in the other large screens (follow-up assays come after a bar, where shown).

CCCC(=O)Nc1nnc(/C=C/c2ccc(OC)cc2)s1	none
CCOC(=O)CN1C(=O)S/C(=C/c2ccc(N3CCCCC3)o2)C1=O	none
O=C(c1cc2c(s1)CCCCC2)N1CCN(c2ncccn2)CC1	tim10-1 inh 45 | tim10-1 confirm inactive
COc1ccc(C(=O)CN(C(=O)c2ccc(Cl)cc2)N2C(=O)C3CCCCC3C2=O)cc1 (stereo not given)	tim10-1 inh 47 (no result: PfHsp90 set2) | tim10-1 confirm inactive
Cc1c(NC(=O)c2cc(-c3cccc(Cl)c3)on2)c(=O)n(-c2ccccc2)n1C	none
O=S(=O)(c1ccc(Cl)nc1)N1CCCC1	none
CCS(=O)(=O)N1CCC2(CC1)OCCN2S(=O)(=O)c1ccc(OC)cc1	none
O=C(CSCc1cccc(F)c1)N1CCN(c2ccccc2)CC1	tim10-1 inh 42.7 | tim10-1 confirm inactive
O=C(N(c1ccccn1)c1ccccn1)C12CC3CC(CC(C3)C1)C2	tim10-1 inh 42 | tim10-1 confirm inactive
O=C(N/N=C/c1ccccn1)c1ccc(NC(=O)c2ccccc2Cl)cc1	none
Cc1cc(NC(=O)c2ccc(Cl)cc2)c(C)cc1O	none
CC(=O)Nc1ccc(S(=O)(=O)N2CCSC2c2ccco2)cc1 (stereo not given)	none (no result: PfHsp90 set2)
Clc1ccc(OCc2nc(-c3ccccn3)n[nH]2)cc1	none
CCCN(CCC)c1nc2ccccc2nc1C(C#N)C(=O)OCCOC (stereo not given)	none
CCC(c1nnnn1Cc1ccccc1)N1CCN(c2ccccc2)CC1 (stereo not given)	tim10-1 inh 40.9 (no result: PfHsp90 set2) | tim10-1 confirm inactive
N#Cc1c(N2CCCCC2)nc(N)c2c(N)nc3c(c12)CC(c1ccccc1)O3 (stereo not given)	tim10-1 inh 40.8 | tim10-1 confirm inactive
CCOC(=O)c1cn(CC(=O)Nc2ccc(OC)cc2OC)nn1	none
CC(C)(C(=O)c1cccnc1)c1cccnc1	none
CCC(=O)N1CCC2(CC1)Oc1ccc(F)cc1C(=O)C21CC(c2ccc(Cl)cc2)=NO1 (stereo not given)	none
O=C(c1ccccc1)N(CCN1CCOCC1)C1(C(=O)Nc2ccccc2)CCCCC1	none
CCC(C)C(=O)N1c2ccccc2C(=C2SC(C(=O)OC)=C(C(=O)OC)S2)C(=S)C1(C)C (stereo not given)	tim10-1 inh 43.6 | tim10-1 confirm inactive
CCN(C(=O)CSc1ncccc1C(=O)OC(C)C)c1cccc(C)c1	tim10-1 inh 42 (no result: PfHsp90 set2) | tim10-1 confirm inactive
COc1ccc(-c2csc(N3CCN(C(=O)c4ccccc4)CC3)n2)cc1	tim10-1 inh 42 (no result: PfHsp90 set2) | tim10-1 confirm 33
CC(C)=C1C2CCC1C(C(=O)NCCc1ccccc1)C2C(=O)O (stereo not given)	tim10-1 inh 44 | tim10-1 confirm inactive
COc1cc(C(=O)O/N=C(\N)c2ccc([N+](=O)[O-])cc2)cc(OC)c1OC	tim10-1 inh 59 | tim10-1 confirm 47
COc1ccccc1N1C(=O)C2C3C=CC(C3)C2(C)C1=O (stereo not given)	none
CC(=O)N1N=C(c2cccc([N+](=O)[O-])c2)OC1c1ccc(Cl)cc1Cl (stereo not given)	tim10-1 inh 40.5 (no result: PfHsp90 set2) | tim10-1 confirm inactive
Cc1ccc(/C=N/NC(=O)CSCc2ccc(Cl)cc2)cc1	tim10-1 inh 40 | tim10-1 confirm inactive
CO/N=C(\c1nonc1N)N1CCN(c2ccc([N+](=O)[O-])cc2Cl)CC1	none
C=CCC1Cc2c(cccc2[N+](=O)[O-])C(CC=C)N1 (stereo not given)	tim10-1 inh 48.8 | tim10-1 confirm inactive
CCCCCCCCCCCCN1[C@@H](CC(=O)O)c2cc(C(F)(F)F)ccc2S1(=O)=O	tim10-1 inh 63.7 | tim10-1 confirm inactive
Cn1c(N/N=C/c2cccs2)nc2c1c(=O)n(Cc1ccccc1)c(=O)n2C	tim10-1 inh 40.3 | tim10-1 confirm inactive
O=c1c2ccccc2nc2ccccn12	none
Cc1nc(Nc2nc(-c3ccccc3)cc(=O)[nH]2)nc2ccccc12	tim10-1 inh 43 | tim10-1 confirm inactive
COc1cc2c(cc1OC)C(=O)CC(C)S2 (stereo not given)	none
COc1cccc(C2CC(c3ccccc3Cl)n3ncnc3N2)c1 (stereo not given)	none
COCCCNC(=S)N1CCN(c2nc(-c3ccc(F)cc3)cs2)CC1	tim10-1 inh 44 | tim10-1 confirm 33
O=C(COC(=O)C1CCN(S(=O)(=O)c2cccs2)CC1)NCc1ccccc1	none
O=C(CCC1CCN(C(=O)Cc2c(F)cccc2F)CC1)NC1CC1	none
N#Cc1cccc(NC(=O)CSc2cccc[n+]2[O-])c1	none
CCOC(=O)c1cccnc1SCC(=O)N(CC)c1cccc(C)c1	tim10-1 inh 40 (no result: PfHsp90 set2) | tim10-1 confirm 35
Cc1ccc(S(=O)(=O)/C(C#N)=C/c2c[nH]c3ccccc23)cc1	tim10-1 inh 49 | tim10-1 confirm inactive
O=[N+]([O-])c1cccc(Cl)c1CSc1ccccn1	none
COc1ccc(-c2nc3c(n2O)CCCC3=O)cc1OC	none
O=C(NC(=S)Nc1ccc2oc(-c3cccnc3)nc2c1)c1cccc(Cl)c1	none
CN=C1S/C(=C\c2ccc(Cl)cc2)C(=O)N1C	none
N#CC(c1ccccc1O)N1N=C(c2ccccc2)CC1c1ccccc1 (stereo not given)	none
Cc1cc(NC(=O)c2oc3ccccc3c2C)ccc1-n1cnnn1	tim10-1 inh 42 | tim10-1 confirm inactive
CCNc1ccc(Br)cc(C(=O)/C=C/c2c(Cl)cccc2Cl)c1=O	tim10-1 inh 54.7 | tim10-1 confirm 48.6
Cn1c(N2CCOCC2)nc(-c2ccccc2)c1-c1ccccc1	tim10-1 inh 46 | tim10-1 confirm 39
COc1ccc(C(=O)ON=C2C=C(C)C(=O)C(C)=C2)cc1	tim10-1 inh 48 | tim10-1 confirm inactive
COc1ccccc1Nc1nc(Cl)c(C=O)s1	none (no result: PfHsp90 set2)
COCCN1CN(S(=O)(=O)c2cccc(Cl)c2)c2nc3ccccc3nc21	tim10-1 inh 45 | tim10-1 confirm inactive
CCN(Cc1ccc(NC(C)=O)cc1)CC1CCCN(CCc2cccc(OC)c2)C1 (stereo not given)	none
CCc1ccc(NC(=S)N2CCNC(=O)C2CC(=O)OC)cc1 (stereo not given)	none
CC(=O)NC(=S)Nc1ccccc1N1CCCCC1	tim10-1 inh 43 | tim10-1 confirm inactive
C=CCNC(=O)C1CC(=O)N(c2ccc(OCC(=O)Nc3ccc(OC)cc3)cc2)C1 (stereo not given)	none
